Results: PubChem BioAssay (NCI)
This is part of a sample that, as a whole, favours compounds with a hit. Of some 79,000 tested, about 15% had one in any assay. Calls of active or inactive are those of the source. Rule as the data show it: active = growth inhibition above about 70%; inactive = the rest.

Tests used:
[1] = NCI Yeast Anticancer Drug Screen. Data for the rad50 strain (AID 155);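 also: 0% = growth of vehicle-only cultures of the same strain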; conditions: S. cerevisiae rad50 strain growth inhibition, stronger effect = higher value
Procedure, shortened: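 Compounds were tested on a yeast strain with an engineered DNA damage repair alteration; the reported value is growth inhibition normalised to vehicle treatment.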

[2] = NCI Yeast Anticancer Drug Screen. Data for the mec2-1 strain (AID 157); conditions: S. cerevisiae mec2-1 strain, stronger effect = higher value
Procedure, shortened: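 Vehicle-treated cultures served as reference for growth inhibition of compound-exposed mec2-1 yeast.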

[3] = NCI Yeast Anticancer Drug Screen. Data for the sgs1 mgt1 strain (AID 161);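 also: 0% = growth of cultures given vehicle only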; conditions: S. cerevisiae sgs1 mgt1 strain, stronger effect = higher value
Procedure, shortened: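 Genetically altered yeast, compound exposure, growth inhibition relative to vehicle.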

[4] = NCI Yeast Anticancer Drug Screen. Data for the cln2 rad14 strain (AID 165);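 also: 0% = growth equal to vehicle treated cultures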; conditions: S. cerevisiae cln2 rad14 strain, stronger effect = higher value
Procedure, shortened: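 Each compound was tested on cln2 rad14 yeast. Inhibition of growth was calculated against vehicle-exposed controls.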

[5] = NCI Yeast Anticancer Drug Screen. Data for the bub3 strain (AID 167); conditions: S. cerevisiae bub3 mutant strain, stronger effect = higher value
Procedure, shortened: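 Growth of a checkpoint-deficient yeast mutant is measured after compound exposure. Values represent inhibition relative to vehicle.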

[6] = NCI Yeast Anticancer Drug Screen. Data for the mlh1 rad18 strain (AID 175); conditions: S. cerevisiae mlh1 rad18 strain growth inhibition, stronger effect = higher value
Procedure, shortened: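 Vehicle-treated cultures served as the reference for growth inhibition in a yeast strain carrying DNA damage repair alterations exposed to each compound.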

[7] = at 5.0 µM (retest, dose inferred, filed as 0.5)
[8] = at 50.0 µM (retest, dose inferred, filed as 5.0)

Measured: growth inhibition

O=C(O)Cc1nc2ccccc2[nH]1
active: [1]; [8] 95% | [2]; [8] 70% | [3]; [8] 99% | [5]; [8] 98% | [6]; [8] 99%
inactive: [1]; [7] 1% | [1]; at 50.0 µM 25.9% | [2]; [7] 9% | [2]; at 50.0 µM 51.2% | [3]; [7] 14% | [3]; at 50.0 µM 2.85% | [4]; [7] 0% | [4]; [8] 34% | [4]; at 50.0 µM 14.8% | [5]; [7] 1% | [5]; at 50.0 µM -3.2% | [6]; [7] 2% | [6]; at 50.0 µM 3.05%

O=C1C=CC(=Nc2cc3c(cc2Br)-c2ccccc2C3Br)O1 (stereo not given)
active: [1]; [8] 99% | [2]; [8] 99% | [2]; at 50.0 µM 79.8% | [3]; [8] 100% | [4]; [8] 99% | [5]; [8] 99% | [6]; [8] 99%
inactive: [1]; [7] 23% | [1]; at 50.0 µM 28.9% | [2]; [7] 20% | [3]; [7] 15% | [3]; at 50.0 µM 21.4% | [4]; [7] 6% | [4]; at 50.0 µM -12.8% | [5]; [7] 7% | [5]; at 50.0 µM -3.95% | [6]; [7] 26% | [6]; at 50.0 µM 28.9%

CC(=O)n1nc2c(c1CC(C)C)C(=O)C(Nc1ccccc1)=CC2=O
active: [1]; [8] 100% | [1]; at 50.0 µM 77% | [2]; [8] 100% | [3]; [8] 100% | [3]; at 50.0 µM 80.2% | [4]; [8] 99% | [5]; [8] 99% | [6]; [8] 99% | [6]; at 50.0 µM 78.3%
inactive: [1]; [7] 1% | [2]; [7] 1% | [2]; at 50.0 µM 68.2% | [3]; [7] 1% | [4]; [7] 6% | [4]; at 50.0 µM 27.9% | [5]; [7] -2% | [5]; at 50.0 µM 23.2% | [6]; [7] 1%

O=C(CCN1CCCC1)c1ccc(Oc2ccc(F)cc2)cc1
active: [5]; [8] 72%
inactive: [1]; [7] 28% | [1]; [8] 50% | [1]; at 50.0 µM 69.8% | [2]; [7] 20% | [2]; [8] 48% | [2]; at 50.0 µM 11.7% | [3]; [7] 31% | [3]; [8] 60% | [3]; at 50.0 µM 47.2% | [4]; [7] 34% | [4]; [8] 68% | [4]; at 50.0 µM 54.7% | [5]; [7] 31% | [5]; at 50.0 µM 49.4% | [6]; [7] 30% | [6]; [8] 56% | [6]; at 50.0 µM 63.4%

S=c1[nH]c2ccc(Cl)cc2s1
inactive: [1]; [7] -22% | [1]; [8] 54% | [2]; [7] -2% | [2]; [8] 69% | [2]; at 50.0 µM 65.8% | [3]; [7] -13% | [4]; [7] -60% | [4]; [8] 31% | [5]; [7] -19% | [5]; at 50.0 µM 42% | [6]; [7] -19%
active: [1]; at 50.0 µM 72.9% | [3]; [8] 92% | [3]; at 50.0 µM 82.2% | [4]; at 50.0 µM 83.8% | [5]; [8] 77% | [6]; [8] 91% | [6]; at 50.0 µM 87.2%

CC(=O)Oc1cc2c(cc1OC(C)=O)OCC(c1ccccc1)C2 (stereo not given)
inactive: [1]; [7] 2% | [1]; [8] 45% | [1]; at 50.0 µM 69.3% | [2]; [7] 5% | [2]; [8] 48% | [2]; at 50.0 µM 56.3% | [3]; [7] 4% | [3]; [8] 60% | [4]; [7] 3% | [4]; [8] 20% | [4]; at 50.0 µM 35.9% | [5]; [7] 41% | [6]; [7] -10% | [6]; [8] 53% | [6]; at 50.0 µM 63.4%
active: [3]; at 50.0 µM 76.5% | [5]; [8] 93% | [5]; at 50.0 µM 94.8%

S=C(N/N=C/c1ccccn1)N1CCCCCC1
active: [1]; [7] 99% | [1]; [8] 100% | [1]; at 50.0 µM 88.8% | [2]; [7] 98% | [2]; [8] 100% | [2]; at 50.0 µM 92.8% | [3]; [7] 98% | [3]; [8] 99% | [3]; at 50.0 µM 91.6% | [4]; [7] 97% | [4]; [8] 100% | [4]; at 50.0 µM 92.8% | [5]; [7] 99% | [5]; [8] 100% | [5]; at 50.0 µM 92.2% | [6]; [7] 99% | [6]; [8] 99% | [6]; at 50.0 µM 88.8%

ClCc1nnc2n1-c1ccc(Cl)cc1SC2
inactive: [1]; [7] 3% | [1]; [8] 68% | [1]; at 50.0 µM 12.4% | [2]; [7] 0% | [2]; [8] 64% | [2]; at 50.0 µM 25.9% | [3]; [7] -21% | [3]; [8] 66% | [3]; at 50.0 µM 35.3% | [4]; [7] 13% | [4]; at 50.0 µM 6.15% | [5]; [7] 3% | [5]; at 50.0 µM 20.9% | [6]; [7] -20% | [6]; at 50.0 µM 24.1%
active: [4]; [8] 88% | [5]; [8] 92% | [6]; [8] 87%

CN(C)CCC(/C=C/c1ccccc1)=N\Nc1ccc(Cl)c(Cl)c1
active: [1]; [7] 98% | [1]; [8] 96% | [1]; at 50.0 µM 99.7% | [2]; [7] 99% | [2]; [8] 98% | [2]; at 50.0 µM 99.6% | [3]; [7] 99% | [3]; [8] 98% | [3]; at 50.0 µM 99.5% | [4]; [7] 75% | [4]; [8] 95% | [4]; at 50.0 µM 98% | [5]; [7] 95% | [5]; [8] 97% | [5]; at 50.0 µM 99.3% | [6]; [7] 98% | [6]; [8] 97% | [6]; at 50.0 µM 99.5%

COc1ccc(NC(=O)OC(C)C)c(OC)c1
inactive: [1]; [7] 2% | [1]; [8] 10% | [1]; at 50.0 µM -2.75% | [2]; [7] -4% | [2]; [8] 4% | [2]; at 50.0 µM 6.45% | [3]; [7] -3% | [3]; [8] 7% | [3]; at 50.0 µM -21.4% | [4]; [7] 5% | [4]; [8] 2% | [4]; at 50.0 µM 45.4% | [5]; [7] 15% | [5]; [8] 42% | [5]; at 50.0 µM 18.4% | [6]; [7] 3% | [6]; [8] 8% | [6]; at 50.0 µM -10.8%
